A short description of test [1]: Natriuretic polypeptide receptor (hNpr1) antagonism - Pilot counterscreen GloSensor control cell line (AID 1347045). Note: potency is the fitted concentration of half-maximal effect. To be noted: HEK293 cGMP GloSensor cells, SNP-stimulated luminescence, 20 min; series mostly up to 38.3 µM. The method, boiled down:
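HEK293 cells carrying the GloSensor cGMP sensor (GIP/pGS-40F) were loaded with 2% GloSensor reagent for 2 h, exposed to compounds for 30 min, and then stimulated with 50 uM sodium nitroprusside for 20 min at room temperature.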
For orientation: The purpose of a counterscreen is to sort out artefacts and off-target activity.

The target of test [2] is Atrial natriuretic peptide receptor 1 (Homo sapiens) (UniProt P16066). The experiment in a line: Natriuretic polypeptide receptor (hNpr1) antagonism - Pilot screen (AID 1347049).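 Note: agonist-evoked cGMP luminescence read 20 min after hNppA addition.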 Note: potency is the fitted concentration of half-maximal effect. To be noted: hNpr1 cells, antagonist mode cGMP read-out; series mostly up to 57.5 µM. The method, boiled down: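 HEK293 cells co-expressing hNpr1 and the GloSensor pGS-40F cGMP luciferase sensor were preloaded with 2% GloSensor reagent for 2 h. Compounds were added for 30 min at room temperature, then cells were stimulated with 0.1 nM hNppA for 20 min before luminescence readout.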

Test [3] concerns the target Atrial natriuretic peptide receptor 2 (Homo sapiens) (UniProt P20594). The experiment in a line: Natriuretic polypeptide receptor (hNpr2) antagonism - Pilot subtype selectivity assay (AID 1347050). Note: potency is the fitted concentration of half-maximal effect. Conditions: NPR2-expressing cells, cGMP antagonist-mode read-out; series mostly up to 38.3 µM. The method, boiled down:
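cGMP-sensor HEK293/hNpr2 cells; 2% GloSensor reagent 2 h RT; compounds 30 min; baseline luminescence read; 1 nM hNppC agonist 20 min RT; final luminescence read by CCD camera. Antagonism = reduced post-agonist signal.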

Test [4] is described as follows: NS1 protein of Zika virus - qHTS assay to identify small molecule inhibitors in human HEK 293 cells (AID 1347053; active = well fitted curve in the direction sought with a large enough effect; an effect the other way counts as inactive or inconclusive; note: nearly all actives have a fitted effect of over 55% in size). Conditions: HEK293 ZIKV MR766 infection, NS1 TR-FRET, 24 h; series mostly up to 46.1 µM. The method, boiled down:
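Inhibition of NS1 expression was scored in HEK 293 cells given compound 1 h ahead of MR766 virus (MOI = 0.5). Following 24 h at 37 C, two anti-NS1 antibodies generated a TR-FRET signal, scaled between uninfected and infected controls.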

For test [5], the target named is T1, Tyrosine-protein phosphatase non-receptor type substrate 1 (Homo sapiens) + Leukocyte surface antigen CD47 (Homo sapiens) (UniProt P78324+Q08722). The experiment in a line: CD47-SIRPalpha protein protein interaction - LANCE assay qHTS validation (AID 1347057; active = well fitted curve in the direction sought with a large enough effect in the signal ratio, with a control signal flat, not every such curve was filed as active; the % refers to the signal ratio; note: potency is the fitted concentration of half-maximal effect). To be noted: Recombinant CD47-His / biotin-SIRPalpha, TR-FRET ratio; series mostly up to 38.3 µM. Summed up:
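First, His-tagged CD47 and Eu-labelled anti-His antibody met the compound for 30 min; next, site-specifically biotinylated SIRPalpha was added for 30 min; finally streptavidin-APC was added before reading the TR-FRET ratio.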

The target in test [6] is T1, Tyrosine-protein phosphatase non-receptor type substrate 1 (Homo sapiens) + Leukocyte surface antigen CD47 (Homo sapiens). The experiment in a line: CD47-SIRPalpha protein protein interaction - Alpha assay qHTS validation (AID 1347059; active = well fitted curve in the direction sought with a large enough effect; an effect the other way counts as inactive or inconclusive;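 note: bead proximity luminescence from CD47 binding SIRPalpha after compound preincubation with SIRPalpha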; note: potency is the fitted concentration of half-maximal effect). Conditions: AlphaScreen CD47-His/biotin-SIRPalpha binding, LOPAC; series mostly up to 38.3 µM. The method, boiled down: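 Soluble extracellular domains: Avi-tag biotinylated SIRPalpha (25 nM) preincubated 30 min RT with compound, then 6His-CD47 (12.5 nM) 30 min; Ni-NTA acceptor and streptavidin donor beads (10 ug/mL) 30 min, AlphaScreen read. PBS pH 7.4, 0.05% IGEPAL.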
In general terms: Quantitative high-throughput screening tests each substance at several concentrations.

The target is the same in test [7]. The experiment in a line: CD47-SIRPalpha protein protein interaction - HTRF assay qHTS validation (AID 1347058; active = well fitted curve in the direction sought with a large enough effect in the signal ratio, not every such curve was filed as active; the % refers to the signal ratio). Conditions: TR-FRET HTRF CD47-His / biotin-SIRPalpha binding, ratio 665/615; series mostly up to 38.3 µM. Summed up:
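TR-FRET read (Ch1/Ch2 ratio) of soluble extracellular CD47 and Avi-biotinylated SIRPalpha domains in PBS pH 7.4 with 0.05% IGEPAL; 7-point compound titration. Sequential 30 min room-temperature steps; non-biotinylated SIRPalpha as control inhibitor.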
For orientation: Time-resolved FRET reads energy transfer from a long-lived donor to a nearby acceptor.

Each structure is given as a SMILES string. Results filed as inconclusive are left out. The source made the active and inactive calls. Unless noted, calls come from the whole dose curve.

Sequence of Atrial natriuretic peptide receptor 1 (Homo sapiens) (P16066 whole entry, looked up): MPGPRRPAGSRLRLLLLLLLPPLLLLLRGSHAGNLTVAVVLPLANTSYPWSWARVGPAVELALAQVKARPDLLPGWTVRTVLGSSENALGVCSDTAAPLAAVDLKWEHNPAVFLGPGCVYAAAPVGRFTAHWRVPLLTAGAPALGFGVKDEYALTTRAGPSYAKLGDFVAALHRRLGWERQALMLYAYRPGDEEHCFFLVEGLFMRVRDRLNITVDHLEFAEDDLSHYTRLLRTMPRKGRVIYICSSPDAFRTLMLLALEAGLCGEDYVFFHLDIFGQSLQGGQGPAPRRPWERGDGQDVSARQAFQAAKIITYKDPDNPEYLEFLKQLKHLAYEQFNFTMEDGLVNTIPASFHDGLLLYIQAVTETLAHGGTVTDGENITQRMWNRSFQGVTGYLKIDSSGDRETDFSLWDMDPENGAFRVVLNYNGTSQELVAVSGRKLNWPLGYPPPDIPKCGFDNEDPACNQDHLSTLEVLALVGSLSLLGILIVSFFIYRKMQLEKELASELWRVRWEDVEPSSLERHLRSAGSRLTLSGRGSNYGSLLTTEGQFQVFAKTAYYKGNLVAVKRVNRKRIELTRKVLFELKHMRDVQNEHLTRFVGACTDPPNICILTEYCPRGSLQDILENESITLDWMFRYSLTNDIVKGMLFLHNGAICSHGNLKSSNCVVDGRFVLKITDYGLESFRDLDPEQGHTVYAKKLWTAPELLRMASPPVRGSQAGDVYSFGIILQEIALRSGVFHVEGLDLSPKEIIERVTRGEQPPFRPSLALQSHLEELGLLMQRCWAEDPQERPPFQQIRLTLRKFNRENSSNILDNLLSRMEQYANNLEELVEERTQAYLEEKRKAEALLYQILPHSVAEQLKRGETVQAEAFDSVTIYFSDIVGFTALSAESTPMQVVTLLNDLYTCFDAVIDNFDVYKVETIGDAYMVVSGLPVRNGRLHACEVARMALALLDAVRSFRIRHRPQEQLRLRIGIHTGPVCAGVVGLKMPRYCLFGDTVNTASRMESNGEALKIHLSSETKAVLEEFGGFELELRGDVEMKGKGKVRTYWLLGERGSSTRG
Sequence of Atrial natriuretic peptide receptor 2 (Homo sapiens) (P20594 whole entry, looked up): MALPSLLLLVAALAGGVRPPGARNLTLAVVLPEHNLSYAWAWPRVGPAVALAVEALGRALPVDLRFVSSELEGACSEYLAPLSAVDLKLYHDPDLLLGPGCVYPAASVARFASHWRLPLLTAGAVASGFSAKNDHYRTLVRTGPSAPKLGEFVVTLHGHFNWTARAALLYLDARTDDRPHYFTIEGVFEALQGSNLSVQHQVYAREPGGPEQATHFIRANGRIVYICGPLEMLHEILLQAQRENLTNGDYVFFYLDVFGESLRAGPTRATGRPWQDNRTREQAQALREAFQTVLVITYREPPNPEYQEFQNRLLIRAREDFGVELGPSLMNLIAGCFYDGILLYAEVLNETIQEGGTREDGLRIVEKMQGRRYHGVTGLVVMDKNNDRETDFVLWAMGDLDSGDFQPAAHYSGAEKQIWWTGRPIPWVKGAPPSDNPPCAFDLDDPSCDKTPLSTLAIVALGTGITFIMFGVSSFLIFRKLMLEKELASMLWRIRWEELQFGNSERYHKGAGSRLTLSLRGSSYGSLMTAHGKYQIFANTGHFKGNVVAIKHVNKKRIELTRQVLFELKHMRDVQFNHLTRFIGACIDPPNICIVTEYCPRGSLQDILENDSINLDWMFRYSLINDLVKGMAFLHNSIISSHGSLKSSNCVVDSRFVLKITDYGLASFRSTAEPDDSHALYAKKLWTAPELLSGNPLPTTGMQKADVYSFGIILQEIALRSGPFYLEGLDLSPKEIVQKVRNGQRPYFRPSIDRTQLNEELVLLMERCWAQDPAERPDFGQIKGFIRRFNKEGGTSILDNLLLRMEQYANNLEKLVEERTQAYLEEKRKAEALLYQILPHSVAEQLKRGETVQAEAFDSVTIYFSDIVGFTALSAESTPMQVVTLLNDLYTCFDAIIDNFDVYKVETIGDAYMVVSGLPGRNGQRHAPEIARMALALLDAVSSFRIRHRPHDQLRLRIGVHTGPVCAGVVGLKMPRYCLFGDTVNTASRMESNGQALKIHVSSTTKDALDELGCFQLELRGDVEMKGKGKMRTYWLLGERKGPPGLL
T1 sequence (P78324 whole entry, looked up): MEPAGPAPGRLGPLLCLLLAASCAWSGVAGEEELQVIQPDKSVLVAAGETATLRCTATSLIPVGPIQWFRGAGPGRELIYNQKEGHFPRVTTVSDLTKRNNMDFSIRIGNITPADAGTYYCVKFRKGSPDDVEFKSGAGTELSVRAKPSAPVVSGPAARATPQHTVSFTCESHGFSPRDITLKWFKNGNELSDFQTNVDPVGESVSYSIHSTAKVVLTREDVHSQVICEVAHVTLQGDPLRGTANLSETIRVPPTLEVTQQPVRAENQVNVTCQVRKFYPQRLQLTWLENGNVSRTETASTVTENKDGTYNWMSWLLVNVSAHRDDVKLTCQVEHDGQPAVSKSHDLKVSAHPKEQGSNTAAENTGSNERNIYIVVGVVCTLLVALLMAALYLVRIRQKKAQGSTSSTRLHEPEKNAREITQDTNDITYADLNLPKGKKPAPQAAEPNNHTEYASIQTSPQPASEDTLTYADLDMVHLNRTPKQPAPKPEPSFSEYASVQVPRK
T1 sequence (Q08722 whole entry, looked up): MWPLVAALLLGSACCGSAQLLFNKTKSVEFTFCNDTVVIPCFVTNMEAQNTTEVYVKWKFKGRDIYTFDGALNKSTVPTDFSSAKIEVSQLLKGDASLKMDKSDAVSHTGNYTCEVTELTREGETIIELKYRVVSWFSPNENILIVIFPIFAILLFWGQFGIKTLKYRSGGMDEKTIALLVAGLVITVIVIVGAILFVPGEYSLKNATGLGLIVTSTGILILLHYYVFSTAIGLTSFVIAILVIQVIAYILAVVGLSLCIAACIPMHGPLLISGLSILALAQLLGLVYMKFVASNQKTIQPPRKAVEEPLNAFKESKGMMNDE

Regarding `NC(Cc1cc(O)c(O)cc1O)C(=O)O` (stereo unspecified), the Potency result in test [1], in test [2] and in test [3] was “inactive” throughout. The result in test [4] was inactive. In addition, the figures for the Potency in test [5] and in test [6] were 13.1 µM (active) and 0.927 µM (active), respectively.
For the compound `CN1CCc2cc(O)cc3c2[C@H]1Cc1ccc(O)c(O)c1-3`, the Potency entry in test [1], in test [2], in test [3] and in test [6] was “inactive” throughout. In test [4], the call was inactive.
Take `CCCN1CCc2cccc3c2[C@H]1Cc1ccc(O)c(O)c1-3`: the Potency entry in test [1], in test [2], in test [3] and in test [6] was “inactive” in each case.
On to `CN1CC[C@@]2(C)c3cc(OC(=O)Nc4ccccc4)ccc3N(C)[C@@H]12`, for which the Potency result in test [1], in test [2], in test [3], in test [5] and in test [6] was “inactive” throughout. In test [4], the call was inactive.
In the case of `CCCN(CCC)C1Cc2cc(OC)c(OC)cc2C1`, the Potency entry in test [1], in test [3], in test [5] and in test [6] was “inactive” in each case. For the same compound, the compound was called inactive in test [4] and in test [7].
`c1ccc2c(c1)[I+]c1ccccc1-2`: the Potency in test [1] is 4.14 µM (active); in test [2], 3.01 µM (active); in test [3] it was 0.927 µM (active). In addition, the Potency result in test [5] and in test [6] was “inactive” in each case. Also, the result in test [7] was inactive.
`O=S1(=O)N(CCN2CC=C(c3c[nH]c4cc(F)ccc34)CC2)c2cccc3c2N1CCC3`: the Potency entry in test [1], in test [2], in test [3], in test [5] and in test [6] was “inactive” each time. Also, in test [4], the result was inactive.
For the compound `NC(N)=Nc1ccc2[nH]c3c(c2c1)C[C@@]1(O)[C@H]2Cc4ccc(O)c5c4[C@@]1(CCN2CC1CC1)[C@H]3O5`, the Potency in test [1] was 6.56 µM (active); in test [2], 19 µM (active). The result in test [4] was inactive. Besides, the Potency entry in test [5] and in test [6] was “inactive” throughout.
With `C#CCN[C@H](C)Cc1ccccc1`, the Potency result in test [1], in test [3], in test [5] and in test [6] was “inactive” in each case. The compound was classed as inactive in test [4] and in test [7].
Turning to `C[N+](C)(C)CC#CCOC(=O)Nc1cccc(Cl)c1`, the Potency entry in test [1], in test [3], in test [5] and in test [6] was “inactive” each time. Moreover, the result in test [4] and in test [7] was inactive.
In the case of `NNC(=O)c1ccc(O)cc1`, the Potency entry in test [1], in test [2], in test [3], in test [5] and in test [6] was “inactive” throughout. The outcome in test [7] was inactive.
Turning to `CC(N)[C@H](O)c1ccc(O)c(O)c1` (stereo partly specified), the Potency entry in test [1], in test [2], in test [3], in test [5] and in test [6] was “inactive” in each case. The outcome in test [4] was inactive.
In the case of `COc1cc(CC(C)N)c(OC)cc1I` (stereo unspecified), the Potency entry in test [1] and in test [3] was “inactive” in each case.
Turning to `CCS(=O)(=O)Nc1cccc(C(=C2CCCCC2)c2cnc[nH]2)c1`, the Potency result in test [1], in test [3], in test [5] and in test [6] was “inactive” throughout. Moreover, the compound was classed as inactive in test [4] and in test [7].
Take `C[N+]1(C)CCN(c2ccccc2)CC1`: the Potency entry in test [1], in test [2], in test [3] and in test [6] was “inactive” throughout. Besides, the call in test [4] and in test [7] was inactive.
For `CN1CCC(c2c[nH]c3ccc(O)cc23)CC1`, the Potency entry in test [1], in test [2], in test [3], in test [5] and in test [6] was “inactive” in each case. In test [4], the compound was called inactive.
With `C[N+]1(C)C2CCC1CC(OC(=O)c1c[nH]c3ccccc13)C2` (stereo unspecified), the Potency entry in test [1], in test [2], in test [3] and in test [6] was “inactive” in each case. Besides, the call in test [4] and in test [7] was inactive.
Regarding `O=[N+]([O-])/C=C/c1ccc2c(c1)OCO2`, the Potency in test [1] was 1.47 µM (active); in test [2] it was 2.39 µM (active); in test [3], 1.47 µM (active). Moreover, the Potency result in test [5] and in test [6] was “inactive” in each case.
On to `COc1ccc(CNC(=O)/C=C/c2ccc3[nH]cc(CCN(C)C)c3c2)cc1`, for which the Potency result in test [1], in test [2], in test [3], in test [5] and in test [6] was “inactive” in each case. For the same compound, the call in test [4] was inactive.
Turning to `N[C@@]1(C(=O)O)CC[C@@H](C(=O)O)C1`, the Potency entry in test [1], in test [3], in test [5] and in test [6] was “inactive” each time. Besides, the call in test [4] and in test [7] was inactive.
Regarding `Cc1sc2ccccc2c1CC1=NCCN1`, the Potency entry in test [1], in test [2], in test [3], in test [5] and in test [6] was “inactive” each time. Also, in test [4], the result was inactive.
For `COc1ccc2c(c1)C13CCCCC1C(C2)N(C)CC3` (stereo unspecified), the Potency result in test [1], in test [2], in test [3], in test [5] and in test [6] was “inactive” each time. Moreover, the call in test [4] was inactive.
As for `CC(C)(C)c1cc(C=C(C#N)C#N)cc(C(C)(C)C)c1O`, the Potency in test [1] was 0.131 µM (active); in test [2], 0.301 µM (active); in test [3] it was 0.414 µM (active). For the same compound, the Potency result in test [5] and in test [6] was “inactive” throughout. The result in test [7] was inactive.
In the case of `C[C@@H]1O[C@@H](O[C@H]2C[C@@H](O)[C@]3(CO)[C@@H]4C(CC[C@]3(O)C2)[C@@]2(O)CC[C@H]([C@@H]3COC(=O)C3)[C@@]2(C)C[C@H]4O)[C@H](O)[C@H](O)[C@H]1O` (stereo partly specified), the Potency result in test [1], in test [2], in test [3], in test [5] and in test [6] was “inactive” in each case. The result in test [7] was inactive.
As for `CCCN(CCC)[C@@H]1CCc2cccc(O)c2C1`, the Potency result in test [1], in test [3], in test [5] and in test [6] was “inactive” each time. Also, the result in test [4] and in test [7] was inactive.
In the case of `CCn1cnc2c(Nc3cccc(Cl)c3)nc(N[C@@H]3CCCC[C@@H]3N)nc21`, the Potency entry in test [1], in test [2], in test [5] and in test [6] was “inactive” each time. Moreover, in test [7], the outcome was inactive.

The values above are taken from PubChem BioAssay (NCATS).
